According to PubChem BioAssay (EPA / NIEHS):
Where “and” joins values, the source holds several entries; their conditions need not be identical. Identical values can stand only once. Calls of active or inactive are those of the source. How the source made its calls: active means hit-call score of the fitted dose curve at least 0.9, where 1 is the maximum; inactive means score below 0.9.

assay: CCTE_Shafer_MEA_dev_firing_rate_mean: CCTE's Neural Network Formation Assay for Mean Firing Rate, Shafer Lab (AID 2284031);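 on AC50: curve fitted for loss of firing so AC50 reflects decreased mean firing rate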
Procedure: CCTE_Shafer_MEA_dev assay is conducted using Axion Biosystems 48 well microelectrode array (MEA) plates and Maestro recording system. Each well of the MEA plate contains a grid of 16 microelectrodes embedded in the culture surface. Electrically active cells, such as neurons, can be cultured over the electrodes, and electrical activity in these cells can be recorded extracellularly. The spontaneous firing of neurons is captured from each electrode on a microsecond timescale providing both temporally and spatially precise data. […] The CCTE_Shafer_MEA_dev assay uses primary cultures of rat cortical neurons. Recordings are made on days post-plating 5, 7, 9 and 12. As these cultures mature over time, neural networks develop functional activity and form cohesive networks in which electrical activity can be highly coordinated. CCTE_Shafer_MEA_dev_firing_rate_mean is 1 of 19 assay components of the CCTE_Shafer_MEA_dev assay. It measures the frequency of spikes (action potential firings) as the total number of spikes divided by the length of the recording in a microelectrode array (MEA) using Axion Biosystems Maestro 768 channel amplifier with the AxIS adaptive spike detector. The firing rate is averaged across the active electrodes to report a well-mean value. To collapse across multiple recordings made on days post-plating 5, 7, 9 and 12, the trapezoidal area-under-the-curve of the component is calculated.Data from the assay component CCTE_Shafer_MEA_dev_firing_rate_mean was analyzed into 1 assay endpoint. This assay endpoint, CCTE_Shafer_MEA_dev_firing_rate_mean, was analyzed in the negative analysis fitting direction relative to DMSO as the negative control and baseline of activity. Using a type of functional reporter, gain or loss-of-signal activity can be used to understand electrical activity.
On the day prior to culture, each well was coated thoroughly with 150 uL of 0.05% polyethyleneimine (PEI, Sigma Cat P3143) in 50 mM HEPES (Sigma Cat H7523) at a pH of 8. The plate was incubated at 37C for one hour. PEI was rinsed out with 500 uL of sterile water three times. Plates were stored at 4C until the day of culture. This culture was plated at a seeding density of 1.5 x 10^5 cells/well on a 48-well MEA plate, prepared as described above. Cells were administered via a 25 uL media/laminin ([…]; Sigma Cat L2020-1MG) drop directly onto the microelectrode array, as adding the cells with the laminin results in better attachment than pre-coating with laminin. After 2 hours, an additional 475 uL of cortical media was added and the cells returned to the incubator. Exposure starts at day 0 of plating and is continued over twelve days of network development until the experiment is terminated. Cells are fed with fresh medium on DIV 5 and 9, following the recordings on those days. The entire volume of media in the well is exchanged and any vehicle or compound treatment is renewed. Complete details are found in OP-NHEERL/ISTD/SBB/TJS/2015-03-r0 (available on request, email shafer.tim@epa.gov). Measurement of the electrical activity is non-invasive, and recordings can be made from the same plate over multiple different days of the culture. In cortical neurons, this allows for the measurement of extracellular action potentials over the period during which networks form in the MEA plate.

Structure (SMILES) | AC50 | outcome
COc1ccc2cc3[n+](cc2c1OC)CCc1cc2c(cc1-3)OCO2 | 106 nM (active) | 
c1cc2ccc3ccc4ccc5cccc6c(c1)c2c3c4c56 |  | inactive
CN(C)CCC(c1ccc(Cl)cc1)c1ccccn1 (stereo not given) |  | inactive
C[C@H](CS)C(=O)N1CCC[C@H]1C(=O)O |  | inactive
CC1(C)S[C@@H]2[C@H](NC(=O)[C@H](N)c3ccc(O)cc3)C(=O)N2[C@H]1C(=O)O |  | inactive
CN(C)C(=O)C(CCN1CCC(O)(c2ccc(Cl)cc2)CC1)(c1ccccc1)c1ccccc1 | 63.2 nM (active) and 101 nM (active) and 190 nM (active) | 
CC1(C)S[C@@H]2[C@H](NC(=O)[C@H](N)c3ccccc3)C(=O)N2[C@H]1C(=O)O |  | inactive
Cc1c(O)cccc1C(=O)N[C@@H](CSc1ccccc1)[C@H](O)CN1C[C@H]2CCCC[C@H]2C[C@H]1C(=O)NC(C)(C)C | 438 nM (active) | 
c1ccc2cc3c4ccccc4c4ccccc4c3cc2c1 |  | inactive
[Cl-].[Cl-].[NH2-].[NH2-].[Pt+4] |  | inactive
CC(C)(C)NCC(O)c1cc(O)cc(O)c1 (stereo not given) |  | inactive
NC(N)=Nc1nc(CSCCC(N)=NS(N)(=O)=O)cs1 |  | inactive
CC[C@H](C)C(=O)O[C@H]1CCC=C2C=C[C@H](C)[C@H](CC[C@@H]3C[C@@H](O)CC(=O)O3)[C@H]21 | 1.41 µM (active) and 8.96 µM (active) | 
C[C@@H]1C[C@H]2[C@@H]3CCC4=CC(=O)C=C[C@]4(C)[C@@]3(F)[C@@H](O)C[C@]2(C)[C@@]1(O)C(=O)CO |  | inactive
CNCCC(Oc1ccc(C(F)(F)F)cc1)c1ccccc1 (stereo not given) | 1870 nM (active) | 
